# Measurements: PMC4336329 (PLoS ONE, 2015)
# Out of some 310,000 compounds screened, about 14,000 (4.5%) showed an effect of 50% or more. Effects have a minus sign here. The full list was thinned out, with strong results kept by preference. Where a SMILES comes first, the peptide text is derived from it. The star is where a group is joined. PhAc = O=C(Cc1ccccc1)*; OBn = c1ccc(CO*)cc1
# Biological target: human ether-à-go-go-related gene (hERG) potassium channel (human, UniProt Q12809)
# Assay: primary screen, population patch clamp on CHO cells stably expressing hERG; higher = less effect of the substance
# 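Further: peak tail current of the secondary pulse compared with the same well before compound.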
# human ether-à-go-go-related gene (hERG) potassium channel, sequence (Q12809 whole entry, looked up): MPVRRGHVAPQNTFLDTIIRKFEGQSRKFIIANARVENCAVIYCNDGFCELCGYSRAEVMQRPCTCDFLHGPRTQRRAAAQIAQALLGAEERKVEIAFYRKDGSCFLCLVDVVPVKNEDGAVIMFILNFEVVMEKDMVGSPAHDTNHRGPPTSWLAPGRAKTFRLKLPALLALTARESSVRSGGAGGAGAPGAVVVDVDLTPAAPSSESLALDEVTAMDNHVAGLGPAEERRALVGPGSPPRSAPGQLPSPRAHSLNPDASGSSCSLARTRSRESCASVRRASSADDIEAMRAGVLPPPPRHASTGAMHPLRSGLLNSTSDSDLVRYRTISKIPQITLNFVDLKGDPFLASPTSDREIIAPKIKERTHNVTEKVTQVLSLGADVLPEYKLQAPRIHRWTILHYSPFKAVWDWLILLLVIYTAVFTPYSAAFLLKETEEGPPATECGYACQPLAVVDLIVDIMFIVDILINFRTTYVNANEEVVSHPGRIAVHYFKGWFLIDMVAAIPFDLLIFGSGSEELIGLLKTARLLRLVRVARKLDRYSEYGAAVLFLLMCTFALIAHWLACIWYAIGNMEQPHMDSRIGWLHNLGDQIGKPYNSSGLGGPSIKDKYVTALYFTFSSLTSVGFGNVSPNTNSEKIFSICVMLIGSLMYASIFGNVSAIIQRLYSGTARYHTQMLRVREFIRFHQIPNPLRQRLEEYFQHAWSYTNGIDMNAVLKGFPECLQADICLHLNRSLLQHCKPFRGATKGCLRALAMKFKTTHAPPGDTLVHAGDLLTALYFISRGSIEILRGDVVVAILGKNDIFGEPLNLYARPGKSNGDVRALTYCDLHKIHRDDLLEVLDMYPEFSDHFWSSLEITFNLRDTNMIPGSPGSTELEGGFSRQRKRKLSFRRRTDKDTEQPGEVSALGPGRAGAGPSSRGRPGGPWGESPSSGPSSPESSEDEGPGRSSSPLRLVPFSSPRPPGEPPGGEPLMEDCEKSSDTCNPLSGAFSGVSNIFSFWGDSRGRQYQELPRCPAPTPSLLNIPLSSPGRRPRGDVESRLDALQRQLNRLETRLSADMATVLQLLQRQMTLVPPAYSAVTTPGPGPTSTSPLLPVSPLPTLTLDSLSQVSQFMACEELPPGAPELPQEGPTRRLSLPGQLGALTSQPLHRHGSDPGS
row,SMILES,"hERG current change (%, negative = inhibition) at 10uM"
1,CN(CCOc1ccccc1)C(=O)CCc1c[nH]c2ccccc12.Cl,-0.585%
2,CCN(CC)c1ccc(/C=N/N2CCN(c3ccccc3OC)CC2)cc1,14.4%
3,Cc1[nH]c2ccccc2c1C(=O)C(C)OC(=O)c1ccccc1NCCO (stereo not shown),15%
4,CCCCn1c(=O)[nH]c(=O)c2c1nc(-c1ccccc1F)n2Cc1ccccc1OC,11.5%
5,Cc1c(N(C)C(=O)C23CC4CC(CC(C4)C2)C3)c(=O)n(-c2ccccc2)n1C,-1.09%
6,Cc1ccc(-c2c[n+](CC(=O)OCc3ccccc3)c3n2CCC3)cc1.[Br-],-56.3%
7,Cc1ccc(-c2nn(C)c(=O)c3ccccc23)cc1S(=O)(=O)N1CCCC1,-40.6%
8,C(=C\c1ccccc1)/CSc1nnc(-c2cnccn2)n1Cc1ccco1,-73.4%
9,O=C1C(C=NCc2ccncc2)=C(O)c2ccccc21,-9.12%
10,Cc1cc(Br)ccc1NC(=O)C(C)c1ccc([N+](=O)[O-])cc1 (stereo not shown),-70.7%
11,COc1ccc(CCC(C)NCc2ccc(Cl)c(Cl)c2)cc1 (stereo not shown),-53.7%
12,CN(C)CCNc1oc(-c2cccc(Cl)c2)nc1C#N,-36.2%
13,O=[N+]([O-])c1ccc(N2CCN(Cc3cccc([N+](=O)[O-])c3)CC2)cc1,-71.8%
14,O=c1[nH]nc(Cc2ccc([N+](=O)[O-])cc2)c2ccccc12,-70.2%
15,COc1ccc(N2CCN(C(=O)c3oc4ccccc4c3NC(=O)Cc3ccc(OC)c(OC)c3)CC2)cc1,-28.7%
16,Cc1cnc(CN2CCc3c([nH]c4ccccc34)C2CC(C)C)[nH]1 (stereo not shown),-45.1%
17,COCCn1c(SCc2cc(=O)n3cc(C)ccc3n2)nc2ccccc2c1=O,13.7%
18,Cc1cc(C)cc(NC(=S)NCc2ccc(S(N)(=O)=O)cc2)c1,8.2%
19,Cc1c(Cc2ccccc2)c(NCCN(C)C)n2c(nc3ccccc32)c1C#N,-32.4%
20,O=C(c1cc(-c2ccccc2Cl)nc2ccccc12)N1CCN(c2ccccc2O)CC1,-22.6%
21,FC(F)(F)c1ccc(CN2CCN(Cc3ccco3)CC2)cc1.O=C(O)C(=O)O,0.168%
22,COc1cccc(C(=O)NCC2CCCN(C(=O)c3ccc(C=O)cc3)C2)c1OC (stereo not shown),0.357%

row,SMILES,"hERG current change (%, negative = inhibition) at 10uM"
1,c1ccc(-c2nc(NCCCn3ccnc3)c3ccccc3n2)cc1,-59.3%
2,COCCCNC(=O)Cn1cc(C(C)=O)c2ccccc21,17.7%
3,COc1ccc(-c2ccoc2)cc1[C@H]1[C@H]2C=CC[C@@H](C)[C@@H]2C(=O)N1Cc1ccccc1,1.85%
4,COc1ccc(NC(=O)C/C(C)=N/NC(=O)CCc2ccccc2)c(OC)c1,4.6%
5,COc1ccc(CCC(C)Nc2ccc(F)c(F)c2)cc1 (stereo not shown),5.47%
6,CCc1nc(N2CCN(C(C)=O)CC2)c(C#N)c2c1COC(C)(C)C2,-0.704%
7,CN1CCc2c(sc3nc(SCC(=O)NCc4ccco4)n(-c4ccccc4)c(=O)c23)C1,-10.6%
8,O=C(CNC(=O)Cc1ccccc1)NCC(=O)OCc1ccccc1 (PhAc-Gly-Gly-OBn),12.4%
9,CC(=O)c1c(C)nc(-c2ccc(Cl)cc2)nc1NC(=O)C(C)C,-9.25%
10,CSc1nnc(Cn2c(=O)sc3ccccc32)n1-c1cccc(Cl)c1,-37.9%
11,O=C(Cn1cnc2c(nnn2Cc2ccc(F)cc2)c1=O)NCc1ccc2c(c1)OCO2,-17.2%
12,O=C(Nc1cc(S(=O)(=O)N2CCOCC2)ccc1N1CCCCC1)c1cc(-c2ccccn2)nc2ccccc12,0.703%
13,Cc1n[nH]c(C)c1N1C(=O)c2cccc3c(N4CCCCCC4)ccc(c23)C1=O,-21.5%
14,CCCN(CC(=O)Nc1ccccc1C)C(=O)Cc1c(C)nc2ccccc2c1C,-77.4%
15,O=C(CNC(=S)N(CCCN1CCOCC1)Cc1cccs1)NCCCN1CCOCC1,15.1%
16,CNC(=O)c1ccccc1S(=O)c1ccccc1C#N (stereo not shown),2.49%
17,CCN1CCN(C(=O)c2ccc3c(c2)N(Cc2ccc(F)cc2)C(=O)c2ccccc2S3=O)CC1 (stereo not shown),-9.09%
18,CCOC(=O)c1c(C)n(C)c2ccc(OCC(O)CNC(CC)CO)cc12 (stereo not shown),-7.11%
19,COc1ccc(C(=O)N2CCN(c3ccccc3Cl)CC2)cc1S(=O)(=O)NC1CC1,-32.7%
20,N/C(=N\OC(=O)CCC1CCCC1)c1cccc([N+](=O)[O-])c1,-70.4%
21,O=C(NCCCc1ccccc1)c1cc([N+](=O)[O-])ccc1Cl,-12.3%
